From PubChem BioAssay (EPA / NIEHS)
The source made the active and inactive calls. Rule for the calls: active = hit-call score of the fitted dose curve at least 0.9, where 1 is the maximum; inactive = score below 0.9.

What was measured:
[1] = read-out: Human Leukocyte Antigen - DR isotype (HLADR), HLA-DRA (gene 3122); experiment: BSK_CASM3C_HLADR: BioMAP Diversity Plus: CASM3C Assay for Human Leukocyte Antigen - DR isotype (HLADR) Biomarker Activity (AID 2283043); details: primary human coronary artery smooth muscle cells; actives raise or lower the signal;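 note: cell-surface HLA-DR protein level quantified by ELISA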
[2] = read-out: Macrophage colony-stimulating factor (MCSF), CSF1 (gene 1435); experiment: BSK_CASM3C_MCSF: BioMAP Diversity Plus: CASM3C Assay for Macrophage colony-stimulating factor (MCSF) Biomarker Activity (AID 2283044); details: primary human coronary artery smooth muscle cells; actives raise or lower the signal;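 note: M-CSF protein amount quantified by ELISA after 24 h exposure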
[3] = read-out: Low-density lipoprotein receptor (LDLR), LDLR (gene 3949); experiment: BSK_CASM3C_LDLR: BioMAP Diversity Plus: CASM3C Assay for Low-density lipoprotein receptor (LDLR) Biomarker Activity (AID 2283045); details: primary human coronary artery smooth muscle cells; actives raise or lower the signal;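 note: LDLR protein level on the cell surface quantified by ELISA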
[4] = read-out: Monocyte Chemoattractant Protein-1 (MCP1), CCL2 (gene 6347); experiment: BSK_CASM3C_MCP1: BioMAP Diversity Plus: CASM3C Assay for Monocyte Chemoattractant Protein-1 (MCP1) Biomarker Activity (AID 2283046); details: primary human coronary artery smooth muscle cells; actives raise or lower the signal;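 note: MCP-1 level quantified by ELISA 24 h after dosing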
[5] = BSK_CASM3C_Proliferation: Cell Proliferation Assessment in the BioMAP Diversity Plus: CASM3C Assay (AID 2283047); details: primary human coronary artery smooth muscle cells;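 note: sulforhodamine B total protein stain as relative cell number at 560 nm; sub-confluent cells exposed 48 h before staining; fitted both ways against DMSO so gain or loss of cell number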
[6] = read-out: Monokine induced gamma interferon (MIG), CXCL9 (gene 4283); experiment: BSK_CASM3C_MIG: BioMAP Diversity Plus: CASM3C Assay for Monokine induced gamma interferon (MIG) Biomarker Activity (AID 2283048); details: primary human coronary artery smooth muscle cells; actives raise or lower the signal;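 note: MIG protein level measured by ELISA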
[7] = read-out: serum amyloid A (SAA), SAA1 (gene 6288); experiment: BSK_CASM3C_SAA: BioMAP Diversity Plus: CASM3C Assay for serum amyloid A (SAA) Biomarker Activity (AID 2283049); details: primary human coronary artery smooth muscle cells; actives raise or lower the signal;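 note: SAA protein level quantified by ELISA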
[8] = BSK_CASM3C_SRB: Viability Assessment in the BioMAP Diversity Plus: CASM3C Assay (AID 2283050); details: primary human coronary artery smooth muscle cells;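 note: cells exposed to compound for 24 h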
[9] = read-out: Thrombomodulin, THBD (gene 7056); experiment: BSK_CASM3C_Thrombomodulin: BioMAP Diversity Plus: CASM3C Assay for Thrombomodulin Biomarker Activity (AID 2283051); details: primary human coronary artery smooth muscle cells; actives raise or lower the signal;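 note: thrombomodulin protein level measured by ELISA 24 h after dosing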
[10] = read-out: Tissue Factor, F3 (gene 2152); experiment: BSK_CASM3C_TissueFactor: BioMAP Diversity Plus: CASM3C Assay for Tissue Factor Biomarker Activity (AID 2283052); details: primary human coronary artery smooth muscle cells; actives raise or lower the signal;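 note: cell surface tissue factor protein level read by ELISA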
[11] = read-out: Interferon-gamma inducible Protein 10 (IP10), CXCL10 (gene 3627); experiment: BSK_hDFCGF_IP10: BioMAP Diversity Plus: hDFCGF Assay for Interferon-gamma inducible Protein 10 (IP10) Biomarker Activity (AID 2283053); details: primary human foreskin fibroblasts; actives raise or lower the signal
Procedure, shortened: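 Primary human foreskin fibroblasts exposed to chemicals for 24 h. IP-10 measured by ELISA; changes fitted bidirectionally against DMSO baseline.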

[12] = read-out: Urokinase-type plasminogen activator receptor (uPAR), PLAUR (gene 5329); experiment: BSK_CASM3C_uPAR: BioMAP Diversity Plus: CASM3C Assay for Urokinase-type plasminogen activator receptor (uPAR) Biomarker Activity (AID 2283054); details: primary human coronary artery smooth muscle cells; actives raise or lower the signal;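 note: cell-surface uPAR protein level quantified by ELISA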
[13] = read-out: Vascular cell adhesion molecule 1 (VCAM1), VCAM1 (gene 7412); experiment: BSK_CASM3C_VCAM1: BioMAP Diversity Plus: CASM3C Assay for Vascular cell adhesion molecule 1 (VCAM1) Biomarker Activity (AID 2283055); details: primary human coronary artery smooth muscle cells; actives raise or lower the signal;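 note: VCAM-1 protein level quantified by ELISA on the cells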
[14] = read-out: Collagen III, COL3A1 (gene 1281); experiment: BSK_hDFCGF_CollagenIII: BioMAP Diversity Plus: hDFCGF Assay for Collagen III Biomarker Activity (AID 2283056); details: primary human foreskin fibroblasts; actives raise or lower the signal
Procedure, shortened: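 Human foreskin fibroblast primary cultures sampled 24 h after dosing; Collagen III quantified by ELISA. Signal fitted bidirectionally against DMSO baseline.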

[15] = read-out: Epidermal growth factor receptor (EGFR), EGFR (gene 1956); experiment: BSK_hDFCGF_EGFR: BioMAP Diversity Plus: hDFCGF Assay for Epidermal growth factor receptor (EGFR) Biomarker Activity (AID 2283057); details: primary human foreskin fibroblasts; actives raise or lower the signal
Procedure, shortened: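 Primary human foreskin fibroblasts (hDFCGF system), sampled 24 h after dosing; EGFR quantified by ELISA. Bidirectional fit relative to DMSO baseline; SRB total-protein staining in parallel cultures for cytotoxicity.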

[16] = read-out: Interleukin-8 (IL8), CXCL8 (gene 3576); experiment: BSK_hDFCGF_IL8: BioMAP Diversity Plus: hDFCGF Assay for Interleukin-8 (IL8) Biomarker Activity (AID 2283058); details: primary human foreskin fibroblasts; actives raise or lower the signal
Procedure, shortened: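 Primary human foreskin fibroblasts (hDFCGF system) dosed with chemical; IL-8 measured by ELISA 24 hours later. Bidirectional curve fitting relative to DMSO baseline; cytotoxicity tracked in parallel cultures by SRB total protein staining.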

[17] = BSK_hDFCGF_Proliferation: Cell Proliferation Assessment in the BioMAP Diversity Plus: hDFCGF Assay (AID 2283059); details: primary human foreskin fibroblasts;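 note: curves fitted for both rise and fall of signal versus DMSO baseline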
Procedure, shortened: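 Steps: dose primary human dermal fibroblasts (foreskin); […] fix in 10% TCA; stain with 0.1% SRB; read 560 nm; fit gain or loss of signal against DMSO.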

[18] = read-out: Macrophage colony-stimulating factor (MCSF), CSF1 (gene 1435); experiment: BSK_hDFCGF_MCSF: BioMAP Diversity Plus: hDFCGF Assay for Macrophage colony-stimulating factor (MCSF) Biomarker Activity (AID 2283060); details: primary human foreskin fibroblasts; actives raise or lower the signal
Procedure, shortened: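 Human foreskin fibroblast primary cultures; M-CSF measured by ELISA 24 hours after chemical dosing. Bidirectional fitting relative to DMSO, with overt cytotoxicity tracked by parallel SRB total-protein staining (0.1% SRB, 10% TCA fixation, 560 nm).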

[19] = BSK_hDFCGF_SRB: Viability Assessment in the BioMAP Diversity Plus: hDFCGF Assay (AID 2283061); details: primary human foreskin fibroblasts;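 note: cells exposed to compound for 24 h before the read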
Procedure, shortened: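 Human foreskin fibroblasts in 96-well plates were treated 24 h. Total protein was measured by 0.1% SRB staining after 10% TCA fixation, read at 560 nm. Data were fitted bidirectionally against DMSO.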

[20] = read-out: TIMP metallopeptidase inhibitor 1 (TIMP1), TIMP1 (gene 7076); experiment: BSK_hDFCGF_TIMP1: BioMAP Diversity Plus: hDFCGF Assay for TIMP metallopeptidase inhibitor 1 (TIMP1) Biomarker Activity (AID 2283062); details: primary human foreskin fibroblasts; actives raise or lower the signal
Procedure, shortened: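 Human foreskin fibroblast primary cultures dosed for 24 h; secreted/surface TIMP-1 quantified by ELISA. Bidirectional curve fitting against DMSO baseline; cytotoxicity tracked in parallel cultures by SRB total-protein staining.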

Measured: AC50

O=C1CCCCCN1
inactive: all assays above

Cn1c(=O)c2c(ncn2C)n(C)c1=O
not listed: [15] | [20]
inactive: all other assays above

COCCOc1cc2cc(C(=O)NC3CCN(C(C)C)CC3)n(CC(=O)Nc3ccc(Cl)cn3)c2cn1
inactive: all assays above

CC[C@H](C)C(=O)O[C@H]1C[C@@H](C)C=C2C=C[C@H](C)[C@H](CC[C@@H]3C[C@@H](O)CC(=O)O3)[C@H]21
inactive: [2] | [3] | [6] | [7] | [8] | [10] | [12] | [13]
active: [1] 19.9 µM | [4] 19.9 µM | [5] 6.08 µM | [9] 0.147 µM | [11] 35.3 µM | [14] 29.8 µM | [16] 33.8 µM | [17] 13.5 µM | [18] 27.6 µM | [19] 32.2 µM | [20] 29.9 µM

CC1=CC(=O)CC(C)(C)C1
inactive: all assays above

COCCOCCOCCOC
inactive: all assays above

Fc1ccccc1[C@@H](F)COC1CCC(Nc2ncnc3[nH]ncc23)CC1 (stereo not given in full)
active: [1] 6.88 µM | [5] 29.2 µM | [12] 9.15 µM | [13] 7.56 µM | [17] 10.3 µM
inactive: all other assays above

CC(C)=CCCC(C)=CC=O
active: [17] 28.1 µM
inactive: all other assays above

CCCCCCc1ccc(O)cc1O
active: [3] 11.9 µM | [5] 32.6 µM | [9] 4.48 µM | [11] 29.8 µM | [14] 17.5 µM | [15] 20 µM | [17] 19 µM | [18] 28.1 µM | [19] 31.2 µM
inactive: [1] | [2] | [4] | [6] | [7] | [8] | [10] | [12] | [13]

Cc1ccc(N)cc1O
active: [9] 11.2 µM | [17] 23.9 µM
inactive: all other assays above
